In PubChem BioAssay (NCI):
About 79,000 compounds went through this panel and 15% of them were active in at least one assay; those are over-represented in the sample as a whole. Active and inactive are the calls of the source. No stated cut-off is given here; in the data, active means growth inhibition above about 70%; inactive means the rest.

Columns and labels:
[1] = NCI Yeast Anticancer Drug Screen. Data for the mec2-1 strain (AID 157); details: S. cerevisiae mec2-1 strain, active compounds read high
Procedure, shortened: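 Cells of the genetically defined mec2-1 yeast strain are incubated with test compound. Inhibition of growth is calculated against vehicle-treated controls.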

[2] = NCI Yeast Anticancer Drug Screen. Data for the rad14 strain (AID 159);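 further: 0% = growth of vehicle-treated control cultures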; details: S. cerevisiae rad14 strain growth inhibition, active compounds read high
Procedure, shortened: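 Compound-treated yeast with a defined DNA-repair lesion; growth inhibition normalised to vehicle-treated cultures.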

[3] = NCI Yeast Anticancer Drug Screen. Data for the sgs1 mgt1 strain (AID 161);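 further: 0% = growth of cultures given vehicle only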; details: S. cerevisiae sgs1 mgt1 strain, active compounds read high
Procedure, shortened: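 Inhibition of yeast growth, normalised to vehicle-treated controls, is reported for a strain bearing genetic alterations in DNA damage repair.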

[4] = NCI Yeast Anticancer Drug Screen. Data for the CLN2oe strain (AID 163);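 further: 0% = growth of vehicle-only control cultures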; details: S. cerevisiae CLN2oe strain, active compounds read high
Procedure, shortened: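 Strain altered in cell-cycle control, incubated with compound; growth compared to solvent-treated controls.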

[5] = NCI Yeast Anticancer Drug Screen. Data for the cln2 rad14 strain (AID 165);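 further: 0% = growth equal to vehicle treated cultures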; details: S. cerevisiae cln2 rad14 strain, active compounds read high
Procedure, shortened: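 The screen exposed genetically defined yeast (cln2 rad14) to test compounds and scored growth inhibition relative to vehicle-treated controls.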

[6] = NCI Yeast Anticancer Drug Screen. Data for the bub3 strain (AID 167); details: S. cerevisiae bub3 mutant strain, active compounds read high
Procedure, shortened: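 Growth of a checkpoint-deficient yeast mutant is measured after compound exposure. Values represent inhibition relative to vehicle.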

[7] = NCI Yeast Anticancer Drug Screen. Data for the wt2 strain (AID 169);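 further: 0% = growth of vehicle-treated yeast cultures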; details: S. cerevisiae wt2 strain growth inhibition, active compounds read high
Procedure, shortened: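 Steps: yeast strain treated with compound; growth recorded; inhibition calculated relative to cultures given vehicle alone.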

[8] = NCI Yeast Anticancer Drug Screen. Data for the mlh1 strain (AID 171);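 further: 0% = growth of vehicle-treated control cultures of the same strain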; details: S. cerevisiae mlh1 strain growth inhibition, active compounds read high
Procedure, shortened: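 Yeast screen: mutant strain plus compound, growth scored against vehicle control wells.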

[9] = NCI Yeast Anticancer Drug Screen. Data for the sgs1 strain (AID 173);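 further: 0% = growth of vehicle-only control cultures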; details: S. cerevisiae sgs1 mutant, active compounds read high
Procedure, shortened: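 Inhibition of yeast growth served as the measure. The mutant strain was treated with each compound, and growth was normalised to cultures receiving vehicle alone.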

[10] = NCI Yeast Anticancer Drug Screen. Data for the mlh1 rad18 strain (AID 175); details: S. cerevisiae mlh1 rad18 strain growth inhibition, active compounds read high
Procedure, shortened: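 Compound-treated yeast growth, normalised to vehicle controls. Strain bears defined DNA repair mutations.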

[11] = NCI Yeast Anticancer Drug Screen. Data for the rad18 strain (AID 177); details: S. cerevisiae rad18 mutant growth inhibition, active compounds read high
Procedure, shortened: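 Inhibition values reflect reduced yeast growth compared with vehicle-treated controls, using a strain engineered with a DNA damage repair defect.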

[12] = NCI Yeast Anticancer Drug Screen. Data for the rad52 strain (AID 147);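 further: 0% = growth of vehicle-treated control cultures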; details: S. cerevisiae rad52 mutant growth inhibition, active compounds read high
Procedure, shortened: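 Genetically altered yeast (DNA damage repair defect) treated with compound; inhibition calculated relative to vehicle.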

[13] = NCI Yeast Anticancer Drug Screen. Data for the wt1 strain (AID 149);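 further: 0% = growth of vehicle-treated wt1 cultures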; details: S. cerevisiae wt1 strain (SPY 50644) growth inhibition, active compounds read high
Procedure, shortened: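 Readout: yeast growth inhibition, normalised to vehicle controls, in the wt1 strain exposed to test compounds.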

[14] = NCI Yeast Anticancer Drug Screen. Data for the rad50EPP+ strain (AID 151);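 further: 0% = growth of vehicle-treated control cultures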; details: S. cerevisiae rad50 mutant strain, active compounds read high
Procedure, shortened: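 Strain rad50EPP+; compound exposure; % growth inhibition vs vehicle.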

[15] = NCI Yeast Anticancer Drug Screen. Data for the mgt1 strain (AID 153); details: S. cerevisiae mgt1 mutant growth inhibition, active compounds read high
Procedure, shortened: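 Read-out: yeast growth inhibition vs vehicle control. Strain mgt1, drawn from a panel altered in DNA damage repair or cell cycle control.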

[16] = NCI Yeast Anticancer Drug Screen. Data for the rad50 strain (AID 155);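 further: 0% = growth of vehicle-only cultures of the same strain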; details: S. cerevisiae rad50 strain growth inhibition, active compounds read high
Procedure, shortened: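 Compounds were tested on a yeast strain with an engineered DNA damage repair alteration; the reported value is growth inhibition normalised to vehicle treatment.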

[17] = at 5.0 µM (retest, dose inferred, filed as 0.5)
[18] = at 50.0 µM (retest, dose inferred, filed as 5.0)

Measured: growth inhibition

CC(=O)Nc1ccc2c(c1)-c1ccccc1C2=O
active: [1]; at 100.0 µM 70% | [2]; at 100.0 µM 82% | [8]; at 100.0 µM 82% | [9]; at 100.0 µM 81% | [11]; at 100.0 µM 89%
inactive: [1]; [17] 7% | [1]; at 11.0 µM 4% | [1]; at 33.0 µM 15% | [1]; [18] 15% | [1]; at 50.0 µM 6.9% | [2]; at 1.2 µM -4% | [2]; at 3.7 µM -6% | [2]; at 11.0 µM -3% | [2]; at 33.0 µM 10% | [3]; [17] -3% | [3]; [18] 6% | [3]; at 50.0 µM 2.4% | [4]; at 1.2 µM -6% | [4]; at 3.7 µM -8% | [4]; at 11.0 µM -8% | [4]; at 33.0 µM -9% | [4]; at 100.0 µM 13% | [5]; [17] -3% | [5]; [18] 11% | [5]; at 50.0 µM -39.4% | [6]; at 1.2 µM 0% | [6]; at 3.7 µM -3% | [6]; [17] -3% | [6]; at 11.0 µM -1% | [6]; at 33.0 µM 7% | [6]; [18] -4% | [6]; at 50.0 µM -20.4% | [6]; at 100.0 µM 66% | [7]; at 1.2 µM -4% | [7]; at 3.7 µM 4% | [7]; at 11.0 µM -6% | [7]; at 33.0 µM 1% | [7]; at 100.0 µM 62% | [8]; at 1.2 µM -2% | [8]; at 3.7 µM -2% | [8]; at 11.0 µM 1% | [8]; at 33.0 µM 13% | [9]; at 1.2 µM -5% | [9]; at 3.7 µM -8% | [9]; at 11.0 µM -9% | [9]; at 33.0 µM 8% | [10]; [17] 1% | [10]; [18] 20% | [10]; at 50.0 µM -1.15% | [11]; at 1.2 µM -3% | [11]; at 3.7 µM -5% | [11]; at 11.0 µM -3% | [11]; at 33.0 µM 14%

c1ccc2cc(NCNc3ccc4ccccc4c3)ccc2c1
inactive: [12]; at 1.2 µM -3% | [12]; at 3.7 µM -6% | [12]; at 11.0 µM -9% | [12]; at 33.0 µM 1% | [12]; at 100.0 µM 24% | [13]; at 1.2 µM 2% | [13]; at 3.7 µM 3% | [13]; at 11.0 µM 6% | [13]; at 33.0 µM 11% | [13]; at 100.0 µM 16% | [14]; at 1.2 µM 0% | [14]; at 3.7 µM 6% | [14]; at 11.0 µM 11% | [14]; at 33.0 µM 26% | [14]; at 100.0 µM 42% | [15]; at 1.2 µM 1% | [15]; at 3.7 µM 0% | [15]; at 11.0 µM 3% | [15]; at 33.0 µM 8% | [15]; at 100.0 µM 12% | [16]; at 1.2 µM 1% | [16]; at 3.7 µM -5% | [16]; [17] -9% | [16]; at 11.0 µM 5% | [16]; at 33.0 µM 0% | [16]; at 100.0 µM 22% | [1]; at 1.2 µM 0% | [1]; at 3.7 µM 1% | [1]; [17] 8% | [1]; at 11.0 µM 3% | [1]; at 33.0 µM 14% | [1]; [18] 46% | [1]; at 50.0 µM 69.8% | [1]; at 100.0 µM 27% | [2]; at 1.2 µM 1% | [2]; at 3.7 µM 1% | [2]; at 11.0 µM 0% | [2]; at 33.0 µM -13% | [2]; at 100.0 µM 16% | [3]; [17] 0% | [3]; [18] 46% | [4]; at 1.2 µM -3% | [4]; at 3.7 µM -3% | [4]; at 11.0 µM -6% | [4]; at 33.0 µM -1% | [4]; at 100.0 µM 6% | [5]; [17] -17% | [5]; [18] -22% | [6]; at 1.2 µM 0% | [6]; at 3.7 µM 6% | [6]; [17] 18% | [6]; at 11.0 µM -22% | [6]; at 33.0 µM 51% | [6]; at 100.0 µM 55% | [7]; at 1.2 µM -1% | [7]; at 3.7 µM 1% | [7]; at 11.0 µM 1% | [7]; at 33.0 µM 7% | [7]; at 100.0 µM 12% | [8]; at 1.2 µM 3% | [8]; at 3.7 µM 3% | [8]; at 11.0 µM 4% | [8]; at 33.0 µM -22% | [8]; at 100.0 µM 15% | [9]; at 1.2 µM 3% | [9]; at 3.7 µM 0% | [9]; at 11.0 µM 1% | [9]; at 33.0 µM 8% | [9]; at 100.0 µM 27% | [10]; [17] 12% | [10]; [18] 65% | [11]; at 1.2 µM -5% | [11]; at 3.7 µM -2% | [11]; at 11.0 µM -19% | [11]; at 33.0 µM -9% | [11]; at 100.0 µM 3%
active: [16]; [18] 75% | [16]; at 50.0 µM 95.8% | [3]; at 50.0 µM 95.3% | [5]; at 50.0 µM 76.9% | [6]; [18] 76% | [6]; at 50.0 µM 94.8% | [10]; at 50.0 µM 94.9%

CN(C)CCNC(=O)c1cccc2cc([N+](=O)[O-])ccc12
active: [12]; at 33.0 µM 92% | [12]; at 100.0 µM 96% | [13]; at 33.0 µM 80% | [13]; at 100.0 µM 93% | [14]; at 33.0 µM 91% | [14]; at 100.0 µM 95% | [15]; at 33.0 µM 78% | [15]; at 100.0 µM 92% | [16]; at 11.0 µM 77% | [16]; at 33.0 µM 93% | [16]; [18] 92% | [16]; at 50.0 µM 86.5% | [16]; at 100.0 µM 97% | [1]; at 33.0 µM 70% | [1]; [18] 72% | [1]; at 50.0 µM 82.7% | [1]; at 100.0 µM 93% | [2]; at 33.0 µM 80% | [2]; at 100.0 µM 93% | [3]; at 50.0 µM 84.3% | [4]; at 100.0 µM 84% | [5]; at 50.0 µM 71% | [6]; at 50.0 µM 82.8% | [6]; at 100.0 µM 85% | [7]; at 100.0 µM 87% | [8]; at 100.0 µM 92% | [9]; at 33.0 µM 79% | [9]; at 100.0 µM 93% | [10]; [18] 86% | [11]; at 33.0 µM 70% | [11]; at 100.0 µM 90%
inactive: [12]; at 1.2 µM 14% | [12]; at 3.7 µM 20% | [12]; at 11.0 µM 61% | [13]; at 1.2 µM 13% | [13]; at 3.7 µM 8% | [13]; at 11.0 µM 41% | [14]; at 1.2 µM 5% | [14]; at 3.7 µM 21% | [14]; at 11.0 µM 64% | [15]; at 1.2 µM -1% | [15]; at 3.7 µM 4% | [15]; at 11.0 µM 33% | [16]; at 1.2 µM 35% | [16]; at 3.7 µM 42% | [16]; [17] 38% | [1]; at 1.2 µM -6% | [1]; at 3.7 µM 8% | [1]; [17] 11% | [1]; at 11.0 µM 20% | [2]; at 1.2 µM -1% | [2]; at 3.7 µM 10% | [2]; at 11.0 µM 47% | [3]; [17] -2% | [3]; [18] 68% | [4]; at 1.2 µM 15% | [4]; at 3.7 µM 20% | [4]; at 11.0 µM 43% | [4]; at 33.0 µM 56% | [5]; [17] 23% | [5]; [18] 55% | [6]; at 1.2 µM -12% | [6]; at 3.7 µM -27% | [6]; [17] 8% | [6]; at 11.0 µM -18% | [6]; at 33.0 µM 51% | [6]; [18] 67% | [7]; at 1.2 µM -13% | [7]; at 3.7 µM -10% | [7]; at 11.0 µM 5% | [7]; at 33.0 µM 60% | [8]; at 1.2 µM -7% | [8]; at 3.7 µM 6% | [8]; at 11.0 µM 33% | [8]; at 33.0 µM 69% | [9]; at 1.2 µM 16% | [9]; at 3.7 µM 22% | [9]; at 11.0 µM 49% | [10]; [17] 18% | [10]; at 50.0 µM 45.6% | [11]; at 1.2 µM 7% | [11]; at 3.7 µM 5% | [11]; at 11.0 µM 23%
